# Test results reported in PubChem BioAssay AID1159580 (chemical genetic matrix, 2015).
# “And” between values parts separate entries of the source, which are not always exact repeats. Equal values may be shown once. The whole screen tested about 5,500 compounds, of which about 2,000 (36%) were called active. Roughly 18% stayed inconclusive and do not appear here. The list shows a part of the results. Values without a mark were called inactive. Cut-off read from the data, not from the text of the source: active = normalized growth mostly below about 0.91 (no sharp cut-off); inconclusive = no clear call, values can overlap the other calls; inactive = mostly above about 0.92.
# Assay: chemical genetic growth profiling, strain panel (AID 1159580);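 note: tested at 20 µM; growth read once vehicle control cultures reached saturation at 30 °C; 1 = growth at the plate median or of vehicle wells; lower values mean less growth of the strain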
# Conditions: S. cerevisiae deletion strains, growth OD
smiles,measurement,setting,value
Nc1nc(N)c2nc(CNc3ccc(C(=O)NC(CCC(=O)O)C(=O)O)cc3)cnc2n1 (stereo not given),normalized growth,"locus YAL013W, strain DEP1, hits give low values",1.03
same,normalized growth,"locus YAL021C, strain ccr4, hits give low values",0.925
same,normalized growth,"locus YAL026C, strain drs2, hits give low values",0.991
same,normalized growth,"locus YAL030W, strain snc1, hits give low values",0.989
same,normalized growth,"locus YAL040C, strain CLN3, hits give low values",0.994
same,normalized growth,"locus YBL061C, strain skt5, hits give low values",1
same,normalized growth,"locus YBR009C, strain hhf1, hits give low values",0.991
same,normalized growth,"locus YBR021W, strain FUR4, hits give low values",1.2 [resistant] (active)
same,normalized growth,"locus YBR023C, strain chs3, hits give low values",0.995
same,normalized growth,"locus YBR171W, strain sec66, hits give low values",1.01
same,normalized growth,"locus YBR229C, strain ROT2, hits give low values",1
same,normalized growth,"locus YBR231C, strain swc5, hits give low values",1.01
same,normalized growth,"locus YBR279W, strain paf1, hits give low values",1
same,normalized growth,"locus YCL011C, strain gbp2, hits give low values",0.983
same,normalized growth,"locus YCL016C, strain dcc1, hits give low values",0.975
same,normalized growth,"locus YCL029C, strain bik1, hits give low values",0.977
same,normalized growth,"locus YCL069W, strain vba3, hits give low values",0.996
same,normalized growth,"locus YCR088W, strain abp1, hits give low values",0.996
same,normalized growth,"locus YDL005C, strain med2, hits give low values",0.996
same,normalized growth,"locus YDL035C, strain GPR1, hits give low values",1.03
same,normalized growth,"locus YDL040C, strain nat1, hits give low values",1
same,normalized growth,"locus YDL074C, strain BRE1, hits give low values",0.993
same,normalized growth,"locus YDL101C, strain DUN1, hits give low values",0.996
same,normalized growth,"locus YDL134C, strain PPH21, hits give low values",1.02
same,normalized growth,"locus YDL185W, strain tfp1, hits give low values",0.961
same,normalized growth,"locus YDL192W, strain arf1, hits give low values",1
same,normalized growth,"locus YDR001C, strain nth1, hits give low values",0.987
same,normalized growth,"locus YDR069C, strain doa4, hits give low values",0.985
same,normalized growth,"locus YDR101C, strain arx1, hits give low values",0.982
same,normalized growth,"locus YDR137W, strain rgp1, hits give low values",0.985
same,normalized growth,"locus YDR150W, strain NUM1, hits give low values",1
same,normalized growth,"locus YDR159W, strain sac3, hits give low values",1.05
same,normalized growth,"locus YDR162C, strain NBP2, hits give low values",0.993
same,normalized growth,"locus YDR195W, strain ref2",0.961
same,normalized growth,"locus YDR297W, strain sur2, hits give low values",1
same,normalized growth,"locus YDR318W, strain mcm21, hits give low values",1
same,normalized growth,"locus YDR334W, strain swr1, hits give low values",0.985
same,normalized growth,"locus YDR335W, strain msn5, hits give low values",0.977
same,normalized growth,"locus YDR363W, strain ESC2, hits give low values",1
same,normalized growth,"locus YDR388W, hits give low values",0.994
same,normalized growth,"locus YDR392W, strain spt3, hits give low values",0.94
same,normalized growth,"locus YDR502C, strain sam2, hits give low values",1
same,normalized growth,"locus YEL003W, strain gim4, hits give low values",1
same,normalized growth,"locus YEL037C, strain rad23, hits give low values",0.989
same,normalized growth,"locus YEL061C, strain CIN8 (second series), hits give low values",0.996
same,normalized growth,"locus YEL061C, strain CIN8, hits give low values",0.994
same,normalized growth,"locus YER002W, strain NOP16, hits give low values",0.993
same,normalized growth,"locus YER015W, strain faa2, hits give low values",0.994
same,normalized growth,"locus YER016W, strain bim1, hits give low values",0.998
same,normalized growth,"locus YER110C, hits give low values",0.981
same,normalized growth,"locus YER111C, strain swi4, hits give low values",0.995
same,normalized growth,"locus YER155C, strain BEM2 (second series), hits give low values",1.05
same,normalized growth,"locus YER155C, strain BEM2, hits give low values",0.987
same,normalized growth,"locus YER167W, strain BCK2, hits give low values",1
same,normalized growth,"locus YFR010W, strain ubp6, hits give low values",0.982
same,normalized growth,"locus YGL078C, strain dbp3, hits give low values",0.999
same,normalized growth,"locus YGL086W, strain mad1, hits give low values",0.994
same,normalized growth,"locus YGL167C, strain pmr1, hits give low values",0.974
same,normalized growth,"locus YGL173C, strain kem1, hits give low values",1.01
same,normalized growth,"locus YGL227W, strain vid30, hits give low values",1
same,normalized growth,"locus YGL240W, strain doc1, hits give low values",1.03
same,normalized growth,"locus YGL248W, strain PDE1, hits give low values",1
same,normalized growth,"locus YGL253W, strain hxk2, hits give low values",1.01
same,normalized growth,"locus YGR078C, strain PAC10, hits give low values",1.02 and 0.965
same,normalized growth,"locus YGR135W, strain pre9, hits give low values",0.998
same,normalized growth,"locus YGR252W, strain gcn5, hits give low values",1.14
same,normalized growth,"locus YHR013C, strain ard1, hits give low values",0.971
same,normalized growth,"locus YHR027C, strain rpn1, hits give low values",0.982
same,normalized growth,"locus YHR030C, strain SLT2, hits give low values",0.99
same,normalized growth,"locus YHR079C, strain IRE1 (second series), hits give low values",0.978
same,normalized growth,"locus YHR094C, strain hxt1, hits give low values",0.991
same,normalized growth,"locus YHR129C, strain ARP1, hits give low values",1
same,normalized growth,"locus YHR142W, strain chs7, hits give low values",0.965
same,normalized growth,"locus YHR200W, strain rpn10, hits give low values",0.992
same,normalized growth,"locus YIL066C, strain RNR3, hits give low values",1
same,normalized growth,"locus YIL073C, strain SPO22, hits give low values",0.946
same,normalized growth,"locus YIL125W, strain kgd1, hits give low values",0.993
same,normalized growth,"locus YIR030C, strain dcg1, hits give low values",0.988
same,normalized growth,"locus YJL092W, strain hpr5, hits give low values",0.983
same,normalized growth,"locus YJL095W, strain BCK1 (second series), hits give low values",0.985
same,normalized growth,"locus YJL095W, strain BCK1, hits give low values",0.984
same,normalized growth,"locus YJL115W, strain asf1, hits give low values",0.962
same,normalized growth,"locus YJL129C, strain trk1, hits give low values",0.998
same,normalized growth,"locus YJL134W, strain LCB3, hits give low values",0.988
same,normalized growth,"locus YJL154C, strain vps35, hits give low values",0.99
same,normalized growth,"locus YJL164C, strain tpk1, hits give low values",0.964
same,normalized growth,"locus YJL166W, strain qcr8, hits give low values",1.02
same,normalized growth,"locus YJL168C, strain set2, hits give low values",0.998
same,normalized growth,"locus YJL187C, strain SWE1 (second series), hits give low values",0.992
same,normalized growth,"locus YJR043C, strain POL32, hits give low values",1.04
